The text below walks through data of PubChem BioAssay (Tox21).

In test [1] the target is Thyrotropin-releasing hormone receptor (Homo sapiens) (UniProt P34981). The experiment in a line: qHTS assay to identify small molecule agonists of the thyrotropin-releasing hormone receptor (TRHR) signaling pathway (AID 1346891; calls by dose curve;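 further: HEK293 cells expressing TRHR with calcium dye readout; series mostly up to about 58 µM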). Put shortly: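 HEK293/TRHR cells, 1500 per well, 18 h 37 °C; Ca dye 2 h 37 °C; pin-tool compound addition (agonist mode); kinetic fluorescence 3 min, 1 s reads; 15 concentrations, triplicate.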
(In general: qHTS replaces the single test concentration by a dilution series.)

Test [2] is described as follows: Human pregnane X receptor (PXR) small molecule agonists, qHTS cell viability counter screen (AID 1346977). Further: nearly all actives have a fitted effect of over 50% in size. In short, it runs like this: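 Fluorescence read-out (CellTiter-Fluor) of viability in PXR-Luc HepG2 cells, multiplexed with the luciferase agonist read. Compounds in DMSO added after 5hr plating; 24hr total exposure at 37C, 5% CO2.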
Test [3] can be described thus: Caspase-3/7 induction in HepG2 cells by small molecules, qHTS assay (AID 1346978). Further: nearly all actives have a fitted effect of over 15% in size. In short, it runs like this: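 Wild-type HepG2 cells, 2,000/well, settled 5 hr at 37 C and 5% CO2, then compound-treated for 17 hr; caspase-3/7 activity read by luminescent Caspase-Glo 3/7 after 30 min at room temperature.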
Test [4] is described as follows: Caspase-3/7 induction in CHO-K1 cells by small molecules, qHTS cell viability counter screen (AID 1346979). Further: nearly all actives have a fitted effect of over 35% in size. In short, it runs like this:
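CHO-K1 wt, 1,500 cells/well; 5hr pre-incubation 37C/5% CO2; compound pin transfer (DMSO); 16hr exposure; CellTiter-Fluor added, 1hr, fluorescence read.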

The nature of test [5]: Caspase-3/7 induction in CHO-K1 cells by small molecules, qHTS assay (AID 1346980). Further: nearly all actives have a fitted effect of over 15% in size. In short, it runs like this:
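Wild-type CHO-K1 cells exposed to compounds for 17hr at 37 C, 5% CO2. Caspase-3/7 activity then measured by Caspase-Glo 3/7 luminescence after 30min at room temperature.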

A short description of test [6]: Caspase-3/7 induction in HepG2 cells by small molecules, qHTS cell viability counter screen (AID 1346981). Further: series mostly up to about 92 µM; nearly all actives have a fitted effect of over 30% in size. In short, it runs like this:
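HepG2, WT, 2,000 cells/well; 5 hr pre-incubation 37 C/5% CO2; compound pin-transferred from DMSO; 16 hr exposure; CellTiter-Fluor, 1 hr; fluorescence read.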

Test [7] concerns the target Nuclear receptor subfamily 1 group I member 2 (Homo sapiens) (UniProt O75469). The experiment in a line: Human pregnane X receptor (PXR) small molecule agonists, qHTS assay (AID 1346982). Further: nearly all actives have a fitted effect of over 35% in size. Further: potency means the concentration at half of the fitted maximal effect. In short, it runs like this: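 Luciferase signal from ONE-Glo (30 min, room temperature) measured activation of hPXR-driven CYP3A4 reporter expression in PXR-Luc HepG2 cells treated with compounds for 24 hr at 37 C.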

The target in test [8] is Acetylcholinesterase (Homo sapiens) (UniProt P22303). Description: Acetylcholinesterase (AChE) small molecule antagonists: enzyme-based qHTS assay (AID 1347397; calls by dose curve; further: nearly all actives have a fitted effect of over 55% in size; further: potency means the concentration at half of the fitted maximal effect). The note with it: Potency: AChE enzyme activity inhibition; outcome: AChE enzyme activity inhibition. Put shortly: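 Recombinant human AChE (50 mU/mL) preincubated with compound 30 min at room temperature; acetylthiocholine plus DTNB then added, and thiocholine formation read colorimetrically after 10 min at room temperature. DMSO served as vehicle control.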

Test [9] shares this target. Description: Acetylcholinesterase (AChE) small molecule antagonists: enzyme-based qHTS assay with human liver microsomes (AID 1347399; calls by dose curve; further: nearly all actives have a fitted effect of over 60% in size). The note with it: Potency: qHTS inhibition; outcome: qHTS inhibition. In short, it runs like this: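 Recombinant human AChE (50 mU/mL in the enzyme mix) and human liver microsomes (0.25 mg/mL final) were preincubated with compound and NADPH (0.25 mg/mL final) for 30 min at 37 C. Acetylthiocholine/DTNB was then added; thiocholine was read colorimetrically after 10 min at room temperature.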

Test [10] addresses Cytochrome P450 2C19 (Homo sapiens) (UniProt P33261). Description: Cytochrome P450 Family 2 Subfamily C Member 19 (CYP2C19) small molecule antagonists: luciferase reporter qHTS assay (AID 1671197). Further: nearly all actives have a fitted effect of over 65% in size. Further: potency means the concentration at half of the fitted maximal effect. In short, it runs like this: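 Luminescent readout of CYP2C19 activity: luciferin product detected 20 min after adding detection reagent. Before that, compound and enzyme-substrate mix preincubated 10 min at room temperature; NADPH-regenerating system started a 1 h, 37C reaction. Ketoconazole as positive control.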
(In general: Reporter assays use an easily measured gene product as a stand-in for the process of interest.)

For test [11], the target named is Cytochrome P450 2C9 (Homo sapiens) (UniProt P11712). Description: Cytochrome P450 Family 2 Subfamily C Member 9 (CYP2C9) small molecule antagonists: luciferase reporter qHTS assay (AID 1671198). Further: nearly all actives have a fitted effect of over 50% in size. Further: potency means the concentration at half of the fitted maximal effect. Put shortly:
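P450-Glo proluciferin substrate with CYP2C9 enzyme; 10 min RT preincubation, then NADPH regeneration 1 h at 37C; luciferin detection reagent 20 min RT, luminescence in relative luminescence units.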

Test [12] deals with Cytochrome P450 1A2 (Homo sapiens) (UniProt P05177). The experiment in a line: Cytochrome P450 Family 1 Subfamily A Member 2 (CYP1A2) small molecule antagonists: luciferase reporter qHTS assay (AID 1671199). Further: nearly all actives have a fitted effect of over 50% in size. Further: potency means the concentration at half of the fitted maximal effect. Put shortly:
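P450-Glo CYP1A2, 1536-well qHTS: enzyme/proluciferin substrate + cpd (DMSO), 10 min RT; NADPH regen, 1 h RT; detection reagent, 20 min; luminescence, RLU.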

The target of test [13] is Voltage-gated inwardly rectifying potassium channel KCNH2 (Homo sapiens) (UniProt Q12809). Description: Human Ether-a-go-go-Related Gene (hERG) channel small molecule antagonists: fluorescence cell-based qHTS assay (AID 1671200). Further: nearly all actives have a fitted effect of over 50% in size. Further: potency means the concentration at half of the fitted maximal effect. In short, it runs like this:
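Read-out: thallium influx as a surrogate for potassium, tracked as fluorescence (480 nm ex/540 nm em) every second for 2 min after Stimulus Buffer addition in dye-loaded hERG-U2OS cells.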
In general terms: Block of hERG is tested as a sign of cardiac risk.

Test [14] addresses Cytochrome P450 3A4 (Homo sapiens) (UniProt P08684). Description: Cytochrome P450 Family 3 Subfamily A Member 4 (CYP3A4) small molecule antagonists: luciferase reporter qHTS assay (AID 1671201). Further: nearly all actives have a fitted effect of over 50% in size. Further: potency means the concentration at half of the fitted maximal effect. Put shortly: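 Luminescent readout (RLU) proportional to CYP3A4 activity, from luciferin generated off a proluciferin substrate. Enzyme–substrate mix plus compound 10 min at room temp, NADPH regeneration 1 h, detection reagent 20 min.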

The target of test [15] is Acetylcholinesterase (Homo sapiens) (UniProt P22303). Description: Acetylcholinesterase (AChE) small molecule antagonists: fluorescence cell-based qHTS assay (AID 1347398; calls by dose curve; further: nearly all actives have a fitted effect of over 50% in size; further: potency means the concentration at half of the fitted maximal effect). The note with it: Potency: AChE activity; outcome: AChE activity. In short, it runs like this: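 SH-SY5Y cells (2000/well), attached overnight, incubated with compound 30 min at 37 C. Acetylthiocholine plus Thiolite Green then added for 40 min at room temperature. Thiocholine fluorescence (Ex/Em 490/520 nm) reports cellular AChE activity.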

The target is the same in test [16]. Description: Acetylcholinesterase (AChE) small molecule antagonists: colormetric cell-based qHTS assay (AID 1347395; calls by dose curve; further: nearly all actives have a fitted effect of over 30% in size; further: potency means the concentration at half of the fitted maximal effect). Put shortly:
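SH-SY5Y cells; cpd 30 min 37 C; + DTNB/acetylthiocholine, 90 min 37 C; colorimetric thiocholine read; qHTS.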

The target in test [17] is Cytochrome P450 2D6 (Homo sapiens) (UniProt P10635). Description: Cytochrome P450 Family 2 Subfamily D Member 6 (CYP2D6) small molecule antagonists: luciferase reporter qHTS assay (AID 1671196). Further: nearly all actives have a fitted effect of over 50% in size. Further: potency means the concentration at half of the fitted maximal effect. Put shortly:
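Read-out is luminescence from luciferin formed by CYP2D6 turnover of a proluciferin substrate, recorded as relative luminescence units. Reactions ran 1 h at room temperature after NADPH regeneration solution was added.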

The target in test [18] is Nuclear receptor subfamily 1 group I member 2 (Rattus norvegicus) (UniProt Q9R1A7). Description: Rat pregnane X receptor (rPXR) activation by small molecules, qHTS assay (AID 1346983). Further: nearly all actives have a fitted effect of over 20% in size. Conditions: rPXR luciferase reporter cells, One-Glo luminescence, 24 h; active compounds read high. In short, it runs like this: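 Cell-based rPXR activation assay: rPXR cells, 2,000 per well, rested 5hr at 37 C, then exposed to compounds in DMSO for 24 hr at 37 C. Luciferase activity read by One-Glo luminescence after 30 min at room temperature.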

Test [19] addresses Nuclear receptor subfamily 1 group I member 2 (Homo sapiens) (UniProt O75469). Description: CYP3A4 induction through human pregnane X receptor (PXR) by small molecules, qHTS assay (AID 1346984). Further: nearly all actives have a fitted effect of over 40% in size. Put shortly: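 Luminescence readout: luciferase signal after One-Glo (30 min, room temperature), following 3 h at 37C with 3uM final Luciferin-IPA P450 substrate. Cells were DPX-2 (HepG2, PXR/CYP3A4-luc co-transfected) dosed for 24 h.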

The target is the same in test [20]. Description: Human pregnane X receptor (PXR) activation by small molecules, qHTS assay (AID 1346985). Further: nearly all actives have a fitted effect of over 40% in size. In short, it runs like this:
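DPX-2 cells (HepG2 co-transfected with a PXR response element and a CYP3A4-promoter luciferase construct) were seeded at 2,000 per well, rested 5 hr at 37C, then exposed to DMSO-dissolved compounds for 24 hr. Activation was read as luciferase luminescence.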

The structures appear in SMILES notation. Values without a mark were called inactive. Results filed as inconclusive are left out. The source made the active and inactive calls. Unless noted, the call rests on the fitted dose curve; in most records, active means well fitted curve in the direction sought with a large enough effect in the repeat runs; inconclusive means weak or mixed curves; inactive means no such curve, though single readings can be large; an effect the other way counts as inactive or inconclusive.
On the % scale 0 is the no-effect control and ±100 the full control effect.

Chain of Cytochrome P450 1A2 (Homo sapiens) (P05177 whole entry, looked up): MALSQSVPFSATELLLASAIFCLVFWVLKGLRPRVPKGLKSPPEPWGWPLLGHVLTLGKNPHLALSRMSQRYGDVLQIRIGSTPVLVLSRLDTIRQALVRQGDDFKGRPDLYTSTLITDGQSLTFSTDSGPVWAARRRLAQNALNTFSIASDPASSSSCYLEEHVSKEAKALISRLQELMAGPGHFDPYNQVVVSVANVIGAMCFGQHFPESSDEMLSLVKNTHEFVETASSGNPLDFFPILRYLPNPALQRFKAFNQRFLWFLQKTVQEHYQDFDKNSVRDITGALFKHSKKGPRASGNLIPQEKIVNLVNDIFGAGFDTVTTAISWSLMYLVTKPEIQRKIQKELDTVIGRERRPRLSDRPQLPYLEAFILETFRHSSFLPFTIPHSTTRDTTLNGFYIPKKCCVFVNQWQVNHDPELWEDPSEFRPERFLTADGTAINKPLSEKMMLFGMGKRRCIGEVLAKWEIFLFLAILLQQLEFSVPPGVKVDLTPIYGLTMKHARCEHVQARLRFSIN
Chain of Nuclear receptor subfamily 1 group I member 2 (Homo sapiens) (O75469 whole entry, looked up): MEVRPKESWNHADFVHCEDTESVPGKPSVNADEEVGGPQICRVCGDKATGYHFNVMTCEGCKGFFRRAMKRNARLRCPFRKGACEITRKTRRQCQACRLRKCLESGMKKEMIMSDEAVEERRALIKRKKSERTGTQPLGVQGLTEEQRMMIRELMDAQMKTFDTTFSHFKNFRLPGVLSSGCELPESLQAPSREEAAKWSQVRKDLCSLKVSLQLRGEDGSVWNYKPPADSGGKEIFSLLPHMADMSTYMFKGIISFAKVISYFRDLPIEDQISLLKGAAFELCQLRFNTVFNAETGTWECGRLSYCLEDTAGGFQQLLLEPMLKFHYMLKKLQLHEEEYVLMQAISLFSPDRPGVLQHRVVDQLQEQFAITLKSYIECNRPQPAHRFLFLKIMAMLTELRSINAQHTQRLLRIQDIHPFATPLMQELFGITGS
Chain of Acetylcholinesterase (Homo sapiens) (P22303 whole entry, looked up): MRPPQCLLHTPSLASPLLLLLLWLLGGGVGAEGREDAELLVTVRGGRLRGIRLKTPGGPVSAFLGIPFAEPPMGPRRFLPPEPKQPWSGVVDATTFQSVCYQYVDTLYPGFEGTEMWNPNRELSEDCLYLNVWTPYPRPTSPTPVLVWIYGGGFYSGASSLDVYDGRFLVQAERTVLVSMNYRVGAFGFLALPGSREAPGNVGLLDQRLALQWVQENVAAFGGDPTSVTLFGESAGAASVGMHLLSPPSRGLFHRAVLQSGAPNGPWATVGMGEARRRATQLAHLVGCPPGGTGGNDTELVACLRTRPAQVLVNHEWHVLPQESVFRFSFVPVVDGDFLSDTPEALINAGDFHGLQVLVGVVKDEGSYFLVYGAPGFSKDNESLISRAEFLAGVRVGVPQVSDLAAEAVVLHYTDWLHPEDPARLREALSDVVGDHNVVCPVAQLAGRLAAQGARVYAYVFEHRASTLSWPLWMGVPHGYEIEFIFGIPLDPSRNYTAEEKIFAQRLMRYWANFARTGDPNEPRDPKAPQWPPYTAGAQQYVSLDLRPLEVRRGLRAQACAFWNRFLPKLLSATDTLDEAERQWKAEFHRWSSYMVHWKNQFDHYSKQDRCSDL
Chain of Cytochrome P450 2C19 (Homo sapiens) (P33261 whole entry, looked up): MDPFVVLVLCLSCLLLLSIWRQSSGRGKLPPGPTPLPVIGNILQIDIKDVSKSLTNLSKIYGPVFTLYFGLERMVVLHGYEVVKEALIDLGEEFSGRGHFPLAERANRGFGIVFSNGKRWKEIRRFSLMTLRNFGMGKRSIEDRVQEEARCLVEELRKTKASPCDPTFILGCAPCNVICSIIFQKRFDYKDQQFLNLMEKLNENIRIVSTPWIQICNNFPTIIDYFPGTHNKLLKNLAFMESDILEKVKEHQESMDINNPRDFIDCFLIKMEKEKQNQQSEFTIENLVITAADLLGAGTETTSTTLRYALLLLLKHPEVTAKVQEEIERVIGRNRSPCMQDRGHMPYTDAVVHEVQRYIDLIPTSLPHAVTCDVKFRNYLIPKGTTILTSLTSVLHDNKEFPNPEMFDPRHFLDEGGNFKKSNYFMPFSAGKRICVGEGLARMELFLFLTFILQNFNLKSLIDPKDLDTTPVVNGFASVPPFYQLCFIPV
Chain of Voltage-gated inwardly rectifying potassium channel KCNH2 (Homo sapiens) (Q12809 whole entry, looked up): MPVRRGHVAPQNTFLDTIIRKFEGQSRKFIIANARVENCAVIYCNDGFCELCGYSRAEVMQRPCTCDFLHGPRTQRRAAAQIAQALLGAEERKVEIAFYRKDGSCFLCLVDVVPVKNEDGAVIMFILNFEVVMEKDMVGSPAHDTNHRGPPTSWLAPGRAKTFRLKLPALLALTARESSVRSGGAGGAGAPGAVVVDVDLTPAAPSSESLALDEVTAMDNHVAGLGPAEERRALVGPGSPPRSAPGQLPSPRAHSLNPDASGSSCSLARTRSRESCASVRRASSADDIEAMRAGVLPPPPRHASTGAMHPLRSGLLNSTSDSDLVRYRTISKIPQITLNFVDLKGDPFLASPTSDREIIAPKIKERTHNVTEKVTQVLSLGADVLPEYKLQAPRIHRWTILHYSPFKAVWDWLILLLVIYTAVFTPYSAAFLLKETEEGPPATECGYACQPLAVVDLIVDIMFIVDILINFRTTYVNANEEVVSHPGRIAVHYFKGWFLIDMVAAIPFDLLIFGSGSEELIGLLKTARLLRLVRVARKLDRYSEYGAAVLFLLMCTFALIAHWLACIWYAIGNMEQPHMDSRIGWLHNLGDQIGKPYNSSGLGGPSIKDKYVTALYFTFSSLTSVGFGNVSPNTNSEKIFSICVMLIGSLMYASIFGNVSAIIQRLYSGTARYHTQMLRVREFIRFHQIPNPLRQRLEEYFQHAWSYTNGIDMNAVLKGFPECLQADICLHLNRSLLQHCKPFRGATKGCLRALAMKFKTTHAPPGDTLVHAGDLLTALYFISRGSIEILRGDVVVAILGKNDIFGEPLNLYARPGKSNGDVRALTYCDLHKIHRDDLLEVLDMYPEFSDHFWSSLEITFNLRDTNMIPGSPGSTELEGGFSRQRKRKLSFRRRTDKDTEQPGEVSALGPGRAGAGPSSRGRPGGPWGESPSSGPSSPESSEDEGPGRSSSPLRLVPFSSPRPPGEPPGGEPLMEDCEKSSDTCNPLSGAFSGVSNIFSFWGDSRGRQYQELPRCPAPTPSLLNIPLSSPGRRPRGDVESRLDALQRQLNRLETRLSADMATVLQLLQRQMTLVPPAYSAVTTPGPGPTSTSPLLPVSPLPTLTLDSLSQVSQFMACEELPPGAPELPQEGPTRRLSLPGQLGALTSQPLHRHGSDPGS
Chain of Cytochrome P450 2C9 (Homo sapiens) (P11712 whole entry, looked up): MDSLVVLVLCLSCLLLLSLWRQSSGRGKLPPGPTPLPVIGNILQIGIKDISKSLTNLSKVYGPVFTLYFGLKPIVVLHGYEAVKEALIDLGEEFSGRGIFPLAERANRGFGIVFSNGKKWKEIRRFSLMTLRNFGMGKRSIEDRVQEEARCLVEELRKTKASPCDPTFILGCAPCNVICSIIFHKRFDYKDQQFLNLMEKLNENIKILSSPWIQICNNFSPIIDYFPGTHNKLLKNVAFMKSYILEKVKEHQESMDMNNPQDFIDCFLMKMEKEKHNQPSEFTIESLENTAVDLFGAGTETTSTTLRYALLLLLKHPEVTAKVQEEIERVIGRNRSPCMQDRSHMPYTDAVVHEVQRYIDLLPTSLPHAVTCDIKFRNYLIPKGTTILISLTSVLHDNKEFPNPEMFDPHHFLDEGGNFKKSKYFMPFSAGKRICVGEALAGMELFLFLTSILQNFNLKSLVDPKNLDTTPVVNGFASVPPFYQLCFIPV
Chain of Cytochrome P450 2D6 (Homo sapiens) (P10635 whole entry, looked up): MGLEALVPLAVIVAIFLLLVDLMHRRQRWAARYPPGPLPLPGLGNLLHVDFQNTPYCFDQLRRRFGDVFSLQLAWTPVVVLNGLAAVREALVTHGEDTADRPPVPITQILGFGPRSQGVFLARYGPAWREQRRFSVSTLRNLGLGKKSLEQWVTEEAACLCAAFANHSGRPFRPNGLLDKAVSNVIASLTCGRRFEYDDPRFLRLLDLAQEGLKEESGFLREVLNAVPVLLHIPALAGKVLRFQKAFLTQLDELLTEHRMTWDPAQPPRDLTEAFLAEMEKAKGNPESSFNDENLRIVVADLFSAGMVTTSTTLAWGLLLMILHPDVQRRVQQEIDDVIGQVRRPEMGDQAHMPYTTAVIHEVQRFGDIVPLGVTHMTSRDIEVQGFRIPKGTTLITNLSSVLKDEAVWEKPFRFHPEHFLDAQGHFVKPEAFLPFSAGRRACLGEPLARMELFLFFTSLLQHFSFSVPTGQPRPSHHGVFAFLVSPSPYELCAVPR
Chain of Thyrotropin-releasing hormone receptor (Homo sapiens) (P34981 whole entry, looked up): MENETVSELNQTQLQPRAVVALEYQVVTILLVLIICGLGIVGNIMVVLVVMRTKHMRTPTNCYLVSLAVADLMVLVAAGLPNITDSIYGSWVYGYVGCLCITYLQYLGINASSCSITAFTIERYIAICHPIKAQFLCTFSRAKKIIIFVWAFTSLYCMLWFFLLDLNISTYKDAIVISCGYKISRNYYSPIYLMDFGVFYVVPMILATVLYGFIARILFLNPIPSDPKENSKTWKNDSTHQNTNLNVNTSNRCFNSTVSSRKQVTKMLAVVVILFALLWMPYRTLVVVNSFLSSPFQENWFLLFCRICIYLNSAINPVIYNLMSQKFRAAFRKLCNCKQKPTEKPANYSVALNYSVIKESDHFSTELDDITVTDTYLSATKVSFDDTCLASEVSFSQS

In the case of `CCOC(=O)C(Cl)Cc1cc(-n2nc(C)n(C(F)F)c2=O)c(F)cc1Cl` (configuration not stated), the outcome in test [1], in test [3] and in test [5] was inactive. Also, the Potency entry in test [2], in test [4], in test [6], in test [7], in [8] and in [9] was “inactive” in each case. Further, the Potency was 5.64 µM (active) in test [10]; 7.1 µM (active) in test [11]; 28.3 µM (active) in test [12]; 24.5 µM (active) in test [13]; 35.6 µM (active) in test [14].

On to `C1CN2CCC1CC2`, for which the molecule was called inactive in test [1], in test [3] and in test [5]. Besides, the Potency entry in test [2], in test [4], in test [6], in test [7], in [8] and in [15] was “inactive” throughout. Also, the Potency entry in [9], in test [11], in test [12] and in [14] was “inactive” each time. Besides, the Potency in test [10] is 43.6 µM (active).

For the molecule `CCOC(=O)C(SP(=S)(OC)OC)c1ccccc1` (configuration not stated), the molecule was called inactive in test [1], in [3] and in test [5]. Besides, the Potency result in test [2], in [4] and in test [6] was “inactive” throughout. Besides, the Potency in [16] was 31.7 µM (active); in test [8], 71 µM (active); in test [15] it was 22.4 µM (active); in [17], 44.8 µM (active); in test [10], 0.283 µM (active); in test [11] it was 1.26 µM (active). Further, the Potency in test [12] was 3.17 µM (active); in test [14] it was 2.83 µM (active).

In the case of `O=[N+]([O-])c1cccc(CCl)c1`, the outcome in test [1], in [3] and in test [5] was inactive. In addition, the Potency result in test [2], in [4], in [6] and in [13] was “inactive” in each case.

As to `Cc1ccc(-c2nc3ccc(C)cn3c2CC(=O)N(C)C)cc1`, the molecule was classed as inactive in test [1], in [3] and in test [5]. Moreover, the Potency result in test [2], in [4], in test [19], in test [20], in test [16] and in [8] was “inactive” in each case. Also, the Potency entry in test [15], in test [9], in test [10], in [11] and in test [13] was “inactive” throughout. Also, the values for the Potency in [7] and in test [12] were 23.7 µM (active) and 27.5 µM (active), respectively. In addition, the max activation in test [18] was 1.42%.

Take `COc1ccc2c(C(=O)c3ccc(Cl)cc3)c(C)n(CC(=O)O)c2c1`: the molecule was classed as inactive in test [1], in test [3] and in [5]. Moreover, the Potency entry in test [2], in test [4], in [6], in test [7], in test [9] and in test [17] was “inactive” in each case. Besides, the Potency entry in test [12], in test [13] and in test [14] was “inactive” each time. Also, the Potency in [11] was 15.5 µM (active).

Regarding `NCC1(CC(=O)O)CCCCC1`, the outcome in test [1], in test [3] and in test [5] was inactive. Also, the Potency result in test [2], in [4], in test [6], in test [7], in test [15] and in test [9] was “inactive” each time. The Potency result in [17], in [10], in [11], in test [12], in [13] and in test [14] was “inactive” throughout.

As for `CCC1(CC)C(=O)C=CNC1=O`, the result in test [1], in test [3] and in test [5] was inactive. In addition, the Potency entry in test [2], in [4], in test [6], in test [7], in [8] and in test [15] was “inactive” each time. Moreover, the Potency result in [9], in [13] and in [14] was “inactive” throughout. In addition, in test [12], the Potency was 15.5 µM (active).
